Results from PubChem BioAssay AID1159580 (chemical genetic matrix, 2015).
Among all 5,500 compounds or so, about 2,000 (36%) were called active. Roughly 18% stayed inconclusive and do not appear here. No stated cut-off is given here; in the data, active means normalized growth mostly below about 0.91 (no sharp cut-off); inconclusive means no clear call, values can overlap the other calls; inactive means mostly above about 0.92. Some of the results follow.

Experiment: chemical genetic growth profiling, strain panel (AID 1159580);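 further: tested at 20 µM; growth read once vehicle control cultures reached saturation at 30 °C; 1 = growth at the plate median or of vehicle wells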
Settings: growth OD

Measured: normalized growth

CC[C@H](CCC(C)[C@H]1CCC2C3CCC4C[C@@H](O)CC[C@]4(C)C3CC[C@@]21C)C(C)C (stereo partly drawn)
inactive: S. cerevisiae deletion strains, locus YKL009W, strain mrt4, stronger effect = lower value 1.02 | S. cerevisiae deletion strains, locus YKL068W, stronger effect = lower value 1.01 | S. cerevisiae deletion strains, locus YKL085W, strain MDH1 (second series), stronger effect = lower value 1.01 | S. cerevisiae deletion strains, locus YKL085W, strain MDH1, stronger effect = lower value 1.01 | S. cerevisiae deletion strains, locus YKL160W, strain elf1, stronger effect = lower value 1.02 | S. cerevisiae deletion strains, locus YKR001C, strain vps1, stronger effect = lower value 1.04 | S. cerevisiae deletion strains, locus YKR026C, strain gcn3, stronger effect = lower value 0.988 | S. cerevisiae deletion strains, locus YKR091W, strain srl3, stronger effect = lower value 0.992 | S. cerevisiae deletion strains, locus YLL001W, strain dnm1, stronger effect = lower value 1.01 | S. cerevisiae deletion strains, locus YLL026W, stronger effect = lower value 0.991 | S. cerevisiae deletion strains, locus YLL041C, strain sdh2, stronger effect = lower value 0.969 | S. cerevisiae deletion strains, locus YLR027C, strain aat2, stronger effect = lower value 0.987 | S. cerevisiae deletion strains, locus YLR039C, strain RIC1, stronger effect = lower value 0.995 | S. cerevisiae deletion strains, locus YLR058C, strain SHM2, stronger effect = lower value 1.01 | S. cerevisiae deletion strains, locus YLR102C, strain apc9, stronger effect = lower value 1.01 | S. cerevisiae deletion strains, locus YLR113W, strain HOG1, stronger effect = lower value 0.991 | S. cerevisiae deletion strains, locus YLR221C, strain rsa3, stronger effect = lower value 1.03 | S. cerevisiae deletion strains, locus YLR258W, strain gsy2, stronger effect = lower value 0.988 | S. cerevisiae deletion strains, locus YLR262C, strain YPT6 (second series), stronger effect = lower value 0.97 | S. cerevisiae deletion strains, locus YLR262C, strain YPT6, stronger effect = lower value 1.02 | S. cerevisiae deletion strains, locus YLR268W, strain sec22, stronger effect = lower value 1.02 | S. cerevisiae deletion strains, locus YLR320W, strain mms22, stronger effect = lower value 1.02 | S. cerevisiae deletion strains, locus YLR330W, strain CHS5, stronger effect = lower value 1.01 | S. cerevisiae deletion strains, locus YLR342W, strain FKS1 (second series), stronger effect = lower value 1.01 | S. cerevisiae deletion strains, locus YLR342W, strain FKS1, stronger effect = lower value 0.978 | S. cerevisiae deletion strains, locus YLR357W, strain rsc2, stronger effect = lower value 0.98 | S. cerevisiae deletion strains, locus YLR370C, strain arc18, stronger effect = lower value 0.98 | S. cerevisiae deletion strains, locus YLR371W, strain rom2, stronger effect = lower value 1.01 | S. cerevisiae deletion strains, locus YLR384C, strain iki3, stronger effect = lower value 0.986 | S. cerevisiae deletion strains, locus YLR418C, strain cdc73, stronger effect = lower value 1 | S. cerevisiae deletion strains, locus YML016C, strain PPZ1, stronger effect = lower value 1.01 | S. cerevisiae deletion strains, locus YML032C, strain rad52, stronger effect = lower value 1.01 | S. cerevisiae deletion strains, locus YML120C, strain ndi1, stronger effect = lower value 0.989 | S. cerevisiae deletion strains, locus YML124C, strain tub3, stronger effect = lower value 1.01 | S. cerevisiae deletion strains, locus YMR058W, strain fet3, stronger effect = lower value 0.967 | S. cerevisiae deletion strains, locus YMR078C, strain ctf18, stronger effect = lower value 1.01 | S. cerevisiae deletion strains, locus YMR125W, strain sto1, stronger effect = lower value 0.969 | S. cerevisiae deletion strains, locus YMR129W, stronger effect = lower value 0.982 | S. cerevisiae deletion strains, locus YMR205C, strain PFK2, stronger effect = lower value 1.01 | S. cerevisiae deletion strains, locus YMR223W, strain ubp8, stronger effect = lower value 0.988 | S. cerevisiae deletion strains, locus YMR231W, strain pep5, stronger effect = lower value 0.975 | S. cerevisiae deletion strains, locus YMR263W, strain SAP30, stronger effect = lower value 1.01 | S. cerevisiae deletion strains, locus YMR307W, strain GAS1, stronger effect = lower value 0.973 | S. cerevisiae deletion strains, locus YNL067W, strain RPL9B, stronger effect = lower value 1 | S. cerevisiae deletion strains, locus YNL071W, strain lat1, stronger effect = lower value 0.974 | S. cerevisiae deletion strains, locus YNL153C, strain GIM3, stronger effect = lower value 1 | S. cerevisiae deletion strains, locus YNL183C, strain NPR1, stronger effect = lower value 0.974 | S. cerevisiae deletion strains, locus YNL209W, strain ssb2, stronger effect = lower value 1 | S. cerevisiae deletion strains, locus YNL233W, strain BNI4, stronger effect = lower value 1 | S. cerevisiae deletion strains, locus YNL248C, strain rpa49, stronger effect = lower value 0.975 | S. cerevisiae deletion strains, locus YNL250W, strain rad50, stronger effect = lower value 1 | S. cerevisiae deletion strains, locus YNL271C, strain bni1, stronger effect = lower value 1.01 | S. cerevisiae deletion strains, locus YNL298W, strain CLA4, stronger effect = lower value 1.02 | S. cerevisiae deletion strains, locus YNL307C, strain MCK1, stronger effect = lower value 1.01 | S. cerevisiae deletion strains, locus YNL322C, strain KRE1 (second series), stronger effect = lower value 0.982 | S. cerevisiae deletion strains, locus YNL322C, strain KRE1, stronger effect = lower value 1 | S. cerevisiae deletion strains, locus YNR049C, strain mso1, stronger effect = lower value 0.984 | S. cerevisiae deletion strains, locus YNR052C, strain pop2, stronger effect = lower value 1.02 | S. cerevisiae deletion strains, locus YOL012C, strain htz1 0.67 | S. cerevisiae deletion strains, locus YOL147C, strain pex11, stronger effect = lower value 1 | S. cerevisiae deletion strains, locus YOR001W, strain rrp6, stronger effect = lower value 0.949 | S. cerevisiae deletion strains, locus YOR061W, strain CKA2, stronger effect = lower value 1.02 | S. cerevisiae deletion strains, locus YOR069W, strain VPS5, stronger effect = lower value 1.01 | S. cerevisiae deletion strains, locus YOR070C, strain gyp1, stronger effect = lower value 1.02 | S. cerevisiae deletion strains, locus YOR080W, strain dia2, stronger effect = lower value 0.988 | S. cerevisiae deletion strains, locus YOR083W, strain WHI5, stronger effect = lower value 1.03 | S. cerevisiae deletion strains, locus YOR106W, strain vam3, stronger effect = lower value 0.998 | S. cerevisiae deletion strains, locus YOR136W, strain idh2, stronger effect = lower value 1.01 | S. cerevisiae deletion strains, locus YOR144C, strain elg1, stronger effect = lower value 1.01 | S. cerevisiae deletion strains, locus YOR184W, strain ser1, stronger effect = lower value 1.02 | S. cerevisiae deletion strains, locus YOR231W, strain MKK1, stronger effect = lower value 1.01 | S. cerevisiae deletion strains, locus YOR265W, strain rbl2, stronger effect = lower value 1.02 | S. cerevisiae deletion strains, locus YOR270C, strain vph1, stronger effect = lower value 0.979 | S. cerevisiae deletion strains, locus YOR290C, strain snf2, stronger effect = lower value 0.995 | S. cerevisiae deletion strains, locus YOR316C, strain cot1, stronger effect = lower value 1.01 | S. cerevisiae deletion strains, locus YPL051W, strain arl3, stronger effect = lower value 0.995 | S. cerevisiae deletion strains, locus YPL055C, strain LGE1, stronger effect = lower value 1 | S. cerevisiae deletion strains, locus YPL078C, strain atp4, stronger effect = lower value 0.989 | S. cerevisiae deletion strains, locus YPL106C, strain sse1, stronger effect = lower value 0.994 | S. cerevisiae deletion strains, locus YPL240C, strain hsp82, stronger effect = lower value 0.987 | S. cerevisiae deletion strains, locus YPL241C, strain CIN2, stronger effect = lower value 1 | S. cerevisiae deletion strains, locus YPL256C, strain CLN2, stronger effect = lower value 1.02 | S. cerevisiae deletion strains, locus YPR119W, strain clb2, stronger effect = lower value 1.01 | S. cerevisiae deletion strains, locus YPR141C, strain kar3, stronger effect = lower value 1.01 | S. cerevisiae deletion strains, locus YPR163C, strain tif3, stronger effect = lower value 1.01 | S. cerevisiae deletion strains, locus YPR167C, strain met16, stronger effect = lower value 1 | S. cerevisiae deletion strains, strain wtn01, stronger effect = lower value 1.02 | S. cerevisiae strains, strain wild type, stronger effect = lower value 1.01
